From PubChem
aSyn 5UTR inh: MLPCN primary screen, SNCA 5' untranslated region | alpha-synuclein 5'UTR reporter, inhibitor activity | inhibition, % (tested at 7.5 µM) | 0.82% of 300,000 active | AID 1813, 2009; in the data active means inhibition above about 60%;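 further: H4 neuroglioblastoma cells stably carrying SNCA 5'UTR luciferase fusion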
BaF3 tox: parental Ba/F3 cell viability inhibition, counter-screen for JAK2V617F inhibitor project, murine pro-B, CellTiter-Glo luminescence; 1.1% of 220,000 active; AID 1486, 2009; inhibition, % at 5.6 µM; CellTiter-Glo ATP luminescence;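 active means inhibition above a per-campaign cutoff, the mean inhibition of all tested compounds plus 3 SD, cut at about 27% in these data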
IEC-6 tox: cytotoxicity in IEC-6 intestinal epithelial cells, primary screen, cytotoxicity control for KLF5 inhibitor project, cell-based, luminescence; AID 1825, 2009; inhibition, % at 5 µM; 0.78% of 290,000 active; IEC-6 cytotoxicity, luminescence viability; in the data active means inhibition above about 22%
APP transl inh: inhibitors of APP translation via 5'UTR reporter, primary screen, APP 5'UTR luciferase, SH-SY5Y cells | inhibition, % at 2 µM | SH-SY5Y APP 5'UTR-luciferase reporter, luminescence | AID 1285, 2008 | 0.82% of 190,000 active;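 active means inhibition above a set limit, derived from the sample mean plus 3 SD, cut at about 45% in these data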
Ba/F3 V617F tox: reduced viability of JAK2V617F-dependent Ba/F3 cells, primary screen, JAK2V617F inhibitor project, cell-based, Ba/F3 EpoR-JAK2V617F, luminescence; AID 1446, 2008; 1.1% of 220,000 active; inhibition, % at 5.6 µM; ATP luminescence;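 active means inhibition above the campaign mean plus 3 SD over all tested compounds, cut at about 24% in these data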;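 further: cytokine-independent growth of Ba/F3 cells driven by EpoR plus mutant JAK2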
KLF5 inhibitor: KLF5 expression inhibitors, primary screen, DLD-1 cells, luminescence. DLD-1 KLF5 promoter-luciferase reporter. inhibition, % at 5 µM. 0.23% of 290,000 active;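 active means inhibition above a per-plate limit of that plate's mean compound inhibition plus 3 SD, cut at about 60% in these data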;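 further: higher means less KLF5 promoter-driven luciferase light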
BaF3 parental 2: parental Ba/F3 cell viability inhibition, counter-screen for JAK2V617F inhibitor project, murine pro-B, CellTiter-Glo luminescence. shares compounds with Ba/F3 V617F tox. cells kept alive by added IL-3. inhibition, % at 5.6 µM. 31% of 580 active;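 active means cell growth inhibition above the hit limit set in the earlier mutant JAK2 cell screen, cut at about 27% in these data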
JAK2V617F conf: viability loss in Ba/F3 EpoR-JAK2V617F cells, confirmation, JAK2V617F inhibitor project, cell-based, luminescence, triplicate; shares compounds with Ba/F3 V617F tox; CellTiter-Glo luminescence; inhibition, % at 5.6 µM; 66% of 580 active; AID 1521, 2009;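 active means mean inhibition above the hit cutoff derived in the earlier primary screen, cut at about 25% in these data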;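 further: higher means lower luminescence from reduced cell ATP and viability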
A number is an active result; – = inactive; · = not tested or not shown. The list is not random: actives were taken first. Their share in the collection is about 2.2%.

SMILES	aSyn 5UTR inh	BaF3 tox	IEC-6 tox	APP transl inh	Ba/F3 V617F tox	KLF5 inhibitor	BaF3 parental 2	JAK2V617F conf
Oc1ccccc1OCCOc1ccccc1OCCOc1ccccc1O	–	–	–	–	26	–	–	71
CC1CN(Cc2cc(=O)[nH]c(C3CC3)n2)CC(C)O1 (centres undefined)	–	–	–	–	40	–	–	–
CCCc1ccc(C(=O)NNc2ccc(F)cc2)cc1	–	–	–	·	93.2	–	–	–
COc1ccc(NC(=O)CN2C(=O)NC(C)(c3ccccc3)C2=O)cc1Cl (centres undefined)	–	·	–	·	·	–	·	·
COc1ccc(C(=O)Nc2cccc(OC)c2)cc1	–	–	–	–	–	–	·	·
CCOc1ccc(CCNC(=O)Cn2ccc3ccccc3c2=O)cc1OCC	–	–	–	–	101	–	–	–
O=C(NCCc1ccc(Cl)cc1)C1COc2ccccc2O1 (centres undefined)	–	·	–	·	·	–	·	·
CN(Cc1ccccc1)C(=O)COC(=O)c1cncc(Br)c1	–	–	–	–	–	–	·	·
CCN(CC)Cc1c(C(=O)N/N=C/c2c(Cl)cccc2Cl)nnn1-c1nonc1N	–	·	–	·	·	–	·	·
CC(C)[C@H](NC(=O)C1CC(=O)N(c2ccc3c(c2)OCO3)C1)C(=O)NC1CCCC1 (some centres undefined)	–	·	–	·	·	–	·	·
CCOC(=O)N1CCN(C(=O)CN(c2ccc(OCC)cc2)S(C)(=O)=O)CC1	–	–	–	–	–	–	·	·
O=C(OCC(=O)N1CCOCC1)c1ccc(Br)cc1	–	·	–	·	·	–	·	·
Cn1c(=N)n(CC(O)c2cccc3ccccc23)c2ccccc21 (centres undefined)	–	–	–	–	41	–	–	28
O=C(COc1ccc(/C=N/NC(=O)C(=O)N2CCCCC2)cc1)Nc1ccccc1Cl	–	–	–	–	–	–	·	·
O=C(Nc1cccc([N+](=O)[O-])c1)c1cc2ccccc2cc1O	–	–	–	·	24	–	64	75
CCN(CC(=O)Nc1c(F)cccc1F)C(=O)c1ccc(NC(=O)CC2SC(N3CCCC3)=NC2=O)cc1 (centres undefined)	–	·	·	·	·	·	·	·
CN(C)c1ccc(C(CNC(=O)Cc2cccc3ccccc23)N(C)C)cc1 (centres undefined)	–	·	–	·	·	–	·	·
O=C1C(Nc2ccccc2)=C/C(=N/S(=O)(=O)c2cccs2)c2ccccc21	–	–	–	–	46	–	93	96
Nc1nc(N)c2nc(-c3ccccc3)c(N)nc2n1	–	–	–	–	30.2	–	–	73.0
FC(F)(F)c1cc(-c2ccccc2)nc(N2CCCCCC2)n1	–	–	–	–	–	–	·	·
Cc1ccc(Nc2nc(N)nc(CCl)n2)cc1	–	–	–	·	33.9	–	–	57.9
CSc1sc(-c2n[nH]c(=S)n2C)c2c1C=CCC2	–	–	–	·	–	–	·	·
COc1ccc(-c2cn3cccnc3n2)cc1NC(=O)C(C)Oc1ccccc1 (centres undefined)	–	·	–	·	·	–	·	·
COc1ccc(-c2cc3nc[nH]c(=O)c3s2)cc1	–	–	–	–	–	–	·	·
O=C1/C(=C/c2ccc(O)c(O)c2)SC(=S)N1Nc1ccccc1	–	–	–	–	38	–	–	67
SMILES	aSyn 5UTR inh	BaF3 tox	IEC-6 tox	APP transl inh	Ba/F3 V617F tox	KLF5 inhibitor	BaF3 parental 2	JAK2V617F conf
Cc1ccc(C)c(N2CCN(CCCNC(=O)Cn3cccc3C(=O)c3ccccc3C)CC2)c1	–	–	–	–	41.1	–	–	28.9
O=C(CCCN1C(=O)/C(=C/c2ccccc2Cl)SC1=S)NNC(=O)c1cccnc1	–	–	–	·	–	–	·	·
CCn1cc(CN2CCN(Cc3ccc(C)o3)C(CCO)C2)c2ccccc21 (centres undefined)	–	–	–	–	44	–	–	–
O=C(Nc1ccccc1)c1nccn1Cc1ccc(F)cc1	–	–	–	–	–	–	·	·
COc1ccccc1NC(=O)C(C)OC(=O)CCCc1c[nH]c2ccccc12 (centres undefined)	–	·	·	·	·	·	·	·
C/C(=N\O)C(C)Oc1ccc(Cl)cc1 (centres undefined)	–	–	–	–	–	–	·	·
COc1ccc(C(=O)N2CCOC2CNC(=O)C(=O)NCCc2ccccc2OC)cc1 (centres undefined)	–	·	–	·	·	–	·	·
O=C(NC1CCCCC1)N1CCC(n2c(=O)[nH]c3ccccc32)CC1	–	·	·	–	·	·	·	·
C=CCOc1nc2c(c(=O)n(C)c(=O)n2C)n1Cc1ccc(Cl)cc1	–	–	–	–	24	–	62	53
COc1cc2c(cc1OC)-c1cc(N3CCCc4ccccc43)nc(=O)n1CC2	–	–	–	–	30	–	–	61
O=C(O)c1ccccc1NC(=O)C1CCCO1 (centres undefined)	–	–	–	–	–	–	·	·
CN(C)S(=O)(=O)c1ccc(C(=O)OCCN=C2NS(=O)(=O)c3ccccc32)cc1	–	·	–	·	·	–	·	·
COc1ccc(NC2c3ccccc3C(=O)N2Cc2ccc3c(c2)OCO3)cc1 (centres undefined)	–	–	–	·	–	–	·	·
O=C(C/C=N/OCc1ccc(Cl)cc1)c1cnc(-c2ccccc2)s1	–	–	–	–	–	–	·	·
Cc1ccc(OCCn2cnc3c(N)ncnc32)cc1	–	–	–	–	93	–	82	28
Clc1ccc(CN2CCc3c([nH]c4ccccc34)C2)cc1Cl	–	·	–	·	·	–	·	·
Cc1cc(C(=O)NCc2ccc(F)cc2)c2ccccc2n1	–	·	–	·	·	–	·	·
N#C/C(=C\c1ccc(O)c(O)c1)C(=O)NCCCc1ccccc1	–	–	–	–	56	–	–	87
COc1cccc(-n2nnnc2S(C)(=O)=O)c1	–	–	39	–	52	–	32	95
CCOc1ccc(NC(=O)CSC(N)=O)cc1	–	–	–	–	74.5	–	–	–
CCCCCCCOc1ccc(OC(=O)c2ccncc2)cc1	–	–	–	–	52.4	–	64.8	92.9
CCOc1ccc(NC(=S)NNC(=O)CC(C)O)cc1 (centres undefined)	–	–	–	–	26.4	–	–	–
Brc1ccc2[nH]c3c(N4CCc5ccccc5C4)ncnc3c2c1	–	–	–	–	–	–	·	·
